This passage reports Inhibition results from ChEMBL document CHEMBL1157539, “Thousands of chemical starting points for antimalarial lead identification” (Nature, 2010).

In the assay the test system is Plasmodium falciparum. Kind of assay: GSK_TCMDC: Inhibition of Plasmodium falciparum 3D7 in whole red blood cells, using parasite LDH activity as an index of growth. Test compounds present at 2uM. Type of assay: functional.
For orientation: Inhibition means the share of the control response that was lost under treatment. A high value points to a response far below the control. In the case of `COc1cc2nc(N3CCC(CNCc4ccc(-c5ccc(C(F)(F)F)cc5)cc4)CC3)nc(N)c2cc1OC`, the Inhibition was 99%. Turning to `CCn1c(-c2nc(-c3ccc4c(c3)OCO4)cnc2N)nc2cnccc21`, the Inhibition was 100%. `CN1CCC(NCc2ccc(-c3ccc(S(=O)(=O)NC4CCC4)s3)cc2)CC1.O=C(O)C(F)(F)F` gave an Inhibition of 92%.

In turn, `COc1ccc2c(NN=Cc3cccc(C)n3)ccnc2c1` displayed an Inhibition of 96%. Then `COc1cc(NC(=O)c2ccc3oc4ccccc4c3c2)ccc1OCCN1CCCCC1.Cl`, with 89%; and `Fc1ccc2[nH]ccc(=NN=CC=Cc3ccccc3)c2c1`, with 96%; and `N#CC(c1cccc(Cl)c1)c1ccc2c(C(F)(F)F)cc(C(F)(F)F)nc2n1` (stereo unspecified), with 96%.

With `COc1ccc(-c2cc(C(=O)N[C@@H](CC3CCCCC3)C(=O)NCCN3CCCCC3)ccc2O)cc1`, the Inhibition worked out at 98%. The value for `Cc1cc(N[C@@H](Cc2ccccc2)C(=O)NCCOc2ccccc2)nc(NCC2CCCCC2)n1.O=C(O)C(F)(F)F` was 100%; that for `Cc1cccc2nc(-c3ccc(-c4cccc(NC(=O)NCc5cccc(F)c5)c4)s3)[nH]c12` was 88%.

`FC(F)(F)c1ccc2[nH]c(-c3ccc(-c4cccc(CNCc5cnn(-c6ccccc6)n5)c4)cc3)nc2c1.O=C(O)C(F)(F)F` registered an Inhibition of 99%. Then `O=C(Nc1cc(C(F)(F)F)ccc1Cl)c1ccc(Cn2cc(Br)cn2)cc1`, with 91%. The value for `COc1ccc2nccc([C@@H](O)CN3CCC(NC(=O)C(=Cc4ccc(Cl)cc4Cl)c4ccc(-c5ccccc5)cc4)CC3)c2c1` was 100%; that for `O=C(CNC1CCCCC1)Nc1cccc(C(=O)Nc2cccc(C(F)(F)F)c2)c1.O=C(O)C(=O)O` was 93%. The value for `CN1CCC(Oc2ccc(Nc3nccc(NCC(O)c4ccccc4)n3)cc2Cl)CC1` (stereo unspecified) was 100%; that for `O=C(C=Cc1ccccc1)Nc1ccc(C#CC=Cc2ccc(NC(=O)C=Cc3ccccc3)cc2)cc1` was 100%; that for `CC(C)(CN1CCCC1)CN(Cc1ccc(-c2ccc(C(F)(F)F)cc2)cc1)C(=O)Cn1c(CCc2cccc(F)c2F)nc(=O)c2ccccc21.O=C(O)C(O)C(O)C(=O)O` was 97%. As for `CCCNC(=O)Nc1cc2cc(-c3ccc(CN4CCCC4)cc3)ccc2n2c(C)nnc12`, the Inhibition was found to be 93%. For `COC(=O)c1ccc2nc(-c3ccc(C(=O)NC4CCN(Cc5ccccc5)CC4)s3)[nH]c2c1`, the Inhibition was determined as 99%. For `COc1ccc2nccc(NC(=O)N3CCC(NCc4cc5ccccc5[nH]4)CC3)c2n1.O=C(O)C(=O)O`, the Inhibition came to 85%. Then `COc1ccc(NC(=O)Nc2ccc(-c3ccc(-c4nc5ccccc5[nH]4)cc3)cc2)cc1`, with 100%; and `COc1cc(F)c2nccc([C@@H](O)CN3CCC(NCc4cc5c(cc4F)OCCO5)CC3)c2c1`, with 99%; and `COc1ccccc1N1CCN(Cc2cc(C(C)C)c(C)cc2O)CC1`, with 97%. The value for `COc1cccc(C2CCN(CCN3CCC(NC(=O)c4ccc(-c5ccc(Cl)cc5)cc4)CC3)CC2)c1` was 93%; that for `CO/C(=C\C=C\c1cc2cc(Cl)c(Cl)cc2[nH]1)C(=O)NC1CC2CCCC(C1)N2C` (stereo unspecified) was 93%; that for `CCc1cn(CCOC)c2ccc(C(=O)N[C@@H](Cc3ccccc3)[C@H](O)CNC(C)(C)CCCC(C)C)cc12.O=CO` was 98%.

`COc1cc(NC(=O)N2CCc3ccc(OCCN4CCCCC4)cc32)cc(C(F)(F)F)c1.O=C(O)C(F)(F)F`: the Inhibition was 100%. Then `Cc1nc(N)nc(N)c1-c1cccc(Cl)c1`, with 88%; and `COc1ccccc1N1CCN(Cc2c(O)ccc3cc(Br)ccc23)CC1`, with 89%.

For the compound `CC(C)NCc1cc(Nc2ccnc3cc(Cl)ccc23)ccc1O.Cl`, the Inhibition stood at 100%. Then `Cc1cccc2nc(-c3cccc(-c4ccc(C(=O)NCc5ccccc5S(C)(=O)=O)cc4)c3)[nH]c12`, with 100%; and `CCNc1cc(C(=O)N[C@@H](Cc2ccccc2)[C@H](O)CNCc2cccc(-c3cncnc3)c2)cc(N2CCCC2=O)c1.O=C(O)C(F)(F)F`, with 97%. The value for `Br.Cc1cc(F)ccc1Nc1nc(N(C)c2ccccc2)c2cccc(O)c2n1` was 92%; that for `O=S(=O)(c1ccc(Oc2ccccc2)cc1)N(CCC(O)(C(F)(F)F)C(F)(F)F)Cc1cccc(O)c1` was 100%; that for `CCC(CC)n1c(COC)cc2c3c(N)nc(N)nc3ccc21` was 95%.

The compound `COc1ccc(C2C(C(=O)Nc3ccccc3)=C(C)Nc3c(C(=O)Nc4ccccc4)cnn32)cc1` (stereo unspecified) had an Inhibition of 85%.
